High-throughput results (PubChem BioAssay)
A selection: hits, their analogues and other compounds. The true share with any hit is near 4.8%.
DAX1 inh-1 = inhibitors of DAX1 repression of SF-1 activated StAR promoter; HEK293T StAR-luciferase reporter, SF-1/DAX-1 repression relief; actives 1.1% (n = 370,000); inhibition, % at 6.8 µM; AID 652010;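 active means inhibition above the mean over all tested compounds plus 3 SD, cut at about 3.6% in these data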;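 further: 0% = DAX-1 cells with DMSO and 100% = cells lacking DAX-1 with DMSO; higher inhibition means more luminescence from relief of DAX-1 repression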
hgDAF12 agonist = activates the H. glycines DAF-12 receptor ligand-binding domain | HEK293 GAL4-hgDAF12 UAS-luciferase reporter, agonist luminescence; normalized to butyrate control | activation, % at 6.8 µM | actives 1.8% (n = 370,000);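 active means activation above a cutoff set at the mean of all screened compounds plus 3 SD, cut at about 10% in these data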;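 further: 0% = DMSO wells and 100% = sodium butyrate wells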
DAX1 inh-2 = inhibits human nuclear receptor DAX1. HEK293 Gal4-DAX1 luciferase reporter, luminescence. actives 0.99% (n = 340,000). AID 504766. inhibition, % at 6.75 µM. P51843;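 active means inhibition above the mean over all tested compounds plus 3 SD, cut at about 4.2% in these data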;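 further: 0% = DAX1-transfected cells with DMSO and 100% = empty-vector control cells with DMSO; inhibition shows as a rise in luminescence from relieved DAX1 repression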
SMARCA2 activ = SMARCA2 function activation, primary screen | MG213 cells, MMTV-luciferase reporter, dexamethasone, overnight | activation, % at 9.1 µM | actives 1% (n = 370,000) | AID 652017; in the data active means activation above about 7.8%;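 further: 0% = vehicle wells and 100% = reference activator wells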
hcDAF-12 act = H. contortus DAF-12 activation, primary screen; actives 1.4% (n = 370,000); activation, % at 6.8 µM; HEK293 hcDAF-12 lit1-tk-luc reporter, luminescence; 0% DMSO, 100% Δ7-dafachronic acid;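 active means activation above the mean of all tested compounds plus 3 SD, cut at about 5.5% in these data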;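 further: 100% = response to 3 µM Δ7-dafachronic acid high control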
ssDAF-12 act = activates DAF-12 receptor from parasite S. stercoralis; HEK293 ssDAF-12/GRIP1 lit1-tk-luc reporter, luminescence; % of 3 µM dafachronic acid response; activation, % at 6.8 µM; actives 1% (n = 370,000);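 active means activation above the mean over all tested compounds plus 3 SD, cut at about 0.9% in these data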;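 further: 0% = DMSO-only wells and 100% = 3 µM delta7-dafachronic acid wells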
LXRb hcDAF ctr = counter-screen for hcDAF-12 agonists: agonists of human LXR-beta. HEK293 Gal4-LXR tk-luc reporter, luminescence, 24 h; normalized: DMSO 0%, positive control 100%. shares compounds with hcDAF-12 act. 3,400 tested, under 10 active. activation, % at 6.8 µM. AID 743027;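 active means mean percent activation of the reporter above a cutoff set as the average over tested compounds plus their standard deviation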
Target sequence (P55055 whole entry, looked up, the tested form may be a part): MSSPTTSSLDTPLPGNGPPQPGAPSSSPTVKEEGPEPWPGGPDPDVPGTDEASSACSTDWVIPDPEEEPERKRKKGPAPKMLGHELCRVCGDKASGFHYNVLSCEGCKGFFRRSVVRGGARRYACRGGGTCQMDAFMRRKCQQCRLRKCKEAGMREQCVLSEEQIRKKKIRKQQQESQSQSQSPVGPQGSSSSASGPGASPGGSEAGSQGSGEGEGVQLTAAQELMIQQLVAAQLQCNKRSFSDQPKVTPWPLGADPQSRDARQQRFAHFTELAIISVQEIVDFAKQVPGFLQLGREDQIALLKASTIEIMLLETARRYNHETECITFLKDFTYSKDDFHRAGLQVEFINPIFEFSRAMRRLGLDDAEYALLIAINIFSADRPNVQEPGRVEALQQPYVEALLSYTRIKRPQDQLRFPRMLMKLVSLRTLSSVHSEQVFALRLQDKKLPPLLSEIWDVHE
hcDAF12 conf = confirmation of H. contortus DAF-12 agonists; shares compounds with hcDAF-12 act; HEK293 hcDAF-12 lit1-tk-luc reporter, luminescence; % of Δ7-dafachronic acid response; activation, % at 6.8 µM; actives 61% (n = 3,400); AID 743032;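 active means mean activation across triplicate tests above the threshold derived from the earlier primary screen, cut at about 5.5% in these data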;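 further: 0% = DMSO only wells and 100% = 3 µM Δ7-dafachronic acid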
Active calls of the source: *; . = no result shown.

SMILES	DAX1 inh-1	hgDAF12 agonist	DAX1 inh-2	SMARCA2 activ	hcDAF-12 act	ssDAF-12 act	LXRb hcDAF ctr	hcDAF12 conf
O=C(NC1CCCC1)c1cc(-c2ccccc2O)on1	2.1	9.8	2.9	3.0	2.4	-0.6	.	.
O=C(Nc1ccc2c(c1)OCCO2)C(c1ccncc1)n1c(=O)c(-c2cc3ccccc3[nH]2)nc2ccccc21 (configuration not stated)	2.6	12.1*	.	3.8	8.8*	1.6*	1.1	15.0*
CCCCCCCCN1C(=O)[C@@H](CC(=O)NCC23CC4CC(CC(C4)C2)C3)C[C@@]2(C(=O)OC)C1=C[C@H](C(C)(C)C)O[C@@H]2C	-0.2	-0.7	.	-9.0	-0.3	-1.2	.	.
COc1ccc(CN2c3ccccc3C(=O)CS2(=O)=O)cc1OC	0.6	-2.0	.	1.3	-0.5	-1.2	.	.
COc1cccc(C(=O)O/N=C(\N)c2ccccn2)c1OC	2.5	9.8	0.7	0.2	6.6*	0.1	1.4	6.4*
CCCc1nc2oc3ccccc3c(=O)c2c(=O)n1-c1ccc(C)cc1	1.5	8.7	.	6.4	10.9*	1.9*	0.7	12.1*
COC(=O)/C(=C\C(=O)c1ccccc1)Nc1ccc(OC)cc1	1.0	3.4	2.1	4.3	2.4	-0.1	.	.
COc1ccc(NC(=O)c2ccco2)cn1	0.4	1.5	1.5	-1.3	-0.8	-0.6	.	.
CN(C(=O)c1cccc(NC(=O)Cc2cccc(NC(=O)C3CCCN(C(=O)C4CCCCC4)C3)c2)c1)C1CC1 (configuration not stated)	0.5	-1.4	-1.3	-3.6	-0.8	-1.1	.	.
Cc1nc2ccc(S(=O)(=O)NCC(=O)N(C)Cc3ccccc3Cl)cc2s1	-1.1	-6.4	.	-4.1	-2.9	-1.6	.	.
Cc1cccc(C(=O)Nc2sc3c(c2C(=O)O)CCC3)c1	-1.2	-5.3	-0.9	-0.9	-0.1	-0.9	.	.
CN1CCN(CCCNC(=O)Cn2nc(-c3ccccc3)ccc2=O)CC1	1.3	1.9	-0.2	1.2	8.5*	-1.5	-0.3	0.4
COc1ccc(C(=O)Nc2nc(-c3cccs3)c(NC(C)=O)s2)cc1	-0.2	0.4	-0.2	3.3	0.2	-1.6	.	.
COc1ccccc1C(=O)Nc1ccc(N2CCCCC2)cc1	3.5	11.1*	3.3	5.5	13.1*	2.7*	1.1	13.8*
COc1ccc(N2CCN(CC(=O)Nc3ncc(C)s3)CC2)cc1	-0.4	-1.2	-1.3	-0.4	0.0	-1.3	.	.
O=C(Nc1nc2c(s1)CCCC2)c1cccs1	3.0	9.6	-1.5	2.1	9.5*	0.7	1.3	6.1*
CCCCCn1cc(CCC(=O)Nc2ccc(Oc3cccnc3)cc2)c2ccccc21	0.1	0.8	.	1.2	-0.6	-1.3	.	.
Cc1ccc(F)cc1C(=O)N(Cc1ccccn1)CC1CCCO1 (configuration not stated)	-0.8	-0.5	.	-1.6	1.7	-0.6	.	.
CC(=O)Oc1ccc(/C=C2/CCc3ccccc3C2=O)cc1	2.4	6.6	-2.5	1.3	7.3*	0.7	1.1	4.9
Clc1ccc(-c2nc3ccccn3c2CN2CCCCC2)cc1	-1.9	-8.7	-2.4	-4.1	-4.9	-3.0	.	.
CN1C(=O)c2cc(NC(=O)Nc3ccccc3)ccc2OC[C@H]2O[C@@H](CC(=O)NC3CCC3)CC[C@@H]21	0.9	-0.7	.	-1.9	-0.3	-0.5	.	.
COCCCNc1nc2c(-c3ccc(C)cc3)nnn2c2ccccc12	1.4	11.7*	2.3	7.2	8.0*	3.6*	0.2	8.0*
Cc1ccc2c(c1)Oc1ccc(NC(=O)CCl)cc1C(=O)N2	-4.0	-12.5	-3.6	-7.0	-5.9	-1.4	.	.
CCOC(=O)c1cnn(-c2ncnc3sc4c(c23)CCC4)c1N	0.5	2.2	0.3	-2.7	7.3*	0.8	-0.2	4.3
